# In PubChem BioAssay AID504692 (The Scripps Research Institute Molecular Screening Center, 2011):
# In all, about 340,000 compounds went through this assay and about 2,000 (0.59%) were called active. What follows is part of a selection rich in actives, with near analogues and random picks from the rest. Values without a mark were called inactive. Cut-off read from the data, not from the text of the source: active = activation mostly above about 9.5% (no sharp cut-off); inactive = mostly below about 7.6%.
# Biological target: 5-hydroxytryptamine receptor 5A (Homo sapiens) (UniProt P47898)
# Experiment: HTR5A agonists in luminescence cell assay, primary screen, counter-screen for OPRM1-OPRD1 heterodimer agonist project, full-deck HTS (AID 504692);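 note: 0% = cells with vehicle only and 100% = reference agonist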
# Details: cell-based, at 9.3 µM, active compounds read high
# Chain of 5-hydroxytryptamine receptor 5A (Homo sapiens) (P47898 whole entry, looked up): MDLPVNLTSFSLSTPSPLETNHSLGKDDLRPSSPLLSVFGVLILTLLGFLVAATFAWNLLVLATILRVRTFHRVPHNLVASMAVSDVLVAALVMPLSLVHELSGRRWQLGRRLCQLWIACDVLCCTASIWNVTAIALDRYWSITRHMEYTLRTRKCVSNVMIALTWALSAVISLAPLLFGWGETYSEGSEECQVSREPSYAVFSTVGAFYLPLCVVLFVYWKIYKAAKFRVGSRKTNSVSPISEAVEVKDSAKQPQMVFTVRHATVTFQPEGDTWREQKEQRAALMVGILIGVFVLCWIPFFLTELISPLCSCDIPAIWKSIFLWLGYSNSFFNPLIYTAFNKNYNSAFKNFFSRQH
row,Structure (SMILES),activation
1,CCC1(C)NC(=O)N(CC(=O)N2CCN(c3cccc(Cl)c3)CC2)C1=O (configuration not stated),0.94%
2,Cc1cccc(N2CCN(C(C)C(=O)N3CCc4ccccc43)CC2)c1C (configuration not stated),7.68%
3,COc1cc2c(cc1OC)C1C(=O)c3cc(OS(C)(=O)=O)c(OC)cc3C1N(C)C2=O (configuration not stated),-2.76%
4,NNC(=O)c1ccc(COCC(F)(F)C(F)F)cc1,8.26%
5,CCCOc1ccc(C(=O)CCC(=O)OC(C)C(=O)Nc2ccc(NC(C)=O)cc2)cc1 (configuration not stated),2.99%
6,O=C(COc1ccccc1)N1CCN=C1SCc1cccc(F)c1,8.07%
7,CN(Cc1ccccc1)C(=O)c1cccc(C(=O)N(C)Cc2ccccc2)c1,-0.63%
8,Cc1ccc(S(=O)(=O)N2CCN(C(=O)COC(=O)/C=C/c3cccc(Cl)c3)CC2)c(C)c1,8.67%
9,COC(=O)c1cc(C(=O)OCC(=O)Nc2cc(C)on2)cc([N+](=O)[O-])c1,14.7% (active)
10,Cc1ccc(-n2c(SCC(=O)NCCC3=CCCCC3)nc3n[nH]c(C)c3c2=N)cc1Cl,12.6% (active)
11,CN(Cc1cccnc1)C(=O)c1cc(COc2ccc3ncccc3c2)on1,11.7% (active)
12,CN(c1ccccc1)S(=O)(=O)c1ccc(C(=O)N2CCN(c3ccccc3Cl)CC2)cc1,0.22%
13,CCCCNC(=O)CSc1nc2n[nH]c(C)c2c(=N)n1-c1cccc(Cl)c1C,-2.98%
14,Cc1ccc(C(=O)O/N=C(\N)c2ccccn2)cc1Cl,4.33%
15,CCc1ccc(C2N3CC4([N+](=O)[O-])CN2CC([N+](=O)[O-])(C3)C4(C)C)cc1 (configuration not stated),2.6%
16,CC1C(C)N(C(=O)CCl)c2ccccc2N1C(=O)CCl (configuration not stated),8.76% (active)
17,O=C(NCCS(=O)(=O)NCc1ccc(F)cc1)c1ccccc1,-3.96%
18,COC(=O)COc1ccc2c(c1C)O/C(=C\c1ccco1)C2=O,-6.31%
19,CCCCCc1ccc(-c2ccc(C(=O)O)cc2)nc1,4.14%
20,CN(CC(=O)NCc1ccc(Cl)cc1)S(=O)(=O)c1cccs1,1.02%
21,Cc1ccc(S(=O)(=O)N(Cc2cccc([N+](=O)[O-])c2)C(=O)N2CCN(C)CC2)cc1,0.8%
22,CCOc1cc(N2CCOCC2)c(OCC)cc1NC(=O)C1=NN(c2cccc(C)c2)C(=O)CC1,11.3%
23,CC(=O)Nc1ccc(S(=O)(=O)NC(C)C(=O)OCC(=O)NC2CCCC2)cc1 (configuration not stated),3.96%

row,Structure (SMILES),activation
1,CC(CCn1cccn1)NC(=O)CCc1nnc(CCc2ccccc2)o1 (configuration not stated),4.98%
2,Cc1nc(C(=O)NCc2ccccc2)sc1C1(C)CC(c2cccnc2)=NO1 (configuration not stated),6.13%
3,Cc1cccc(OCC(=O)Nc2ccccc2F)c1,0.76%
4,O=C(COC(=O)/C=C/c1ccc(S(=O)(=O)N2CCCCCC2)cc1)NCc1ccccc1Cl,-5.05%
5,COc1ccc(OC)c(C2C3=C(N=c4s/c(=C\c5cccc(O)c5)c(=O)n42)c2ccccc2CC3)c1 (configuration not stated),13.5% (active)
6,CCSc1nc(-c2ccc(OC)cc2)cc(-c2ccc(OC)cc2)c1C#N,0.07%
7,COC(=O)c1sccc1NC(=O)CSc1ccccc1NS(=O)(=O)c1cc(Cl)ccc1Cl,8.27%
8,CC1CC(C)CN(C(=O)C2CC(=O)N(c3ccc(F)cc3)C2)C1 (configuration not stated),5.22%
9,CN(Cc1cnccn1)C(=O)c1cc(COc2cccc(C(F)(F)F)c2)on1,0.68%
10,Cc1ccc(/C=N/NC(=O)C(NC(=O)c2ccccc2)c2n[nH]c(=O)c3ccccc23)cc1 (configuration not stated),3%
11,CCc1ccc(C(=O)OCC(=O)Nc2cccc(S(=O)(=O)NC3=NCCCCC3)c2)cc1,7.2%
12,CCOc1cc(N2CCOCC2)c(OCC)cc1NC(=O)c1cc(C)nc2ccccc12,14.2% (active)
13,COc1ccc(C(=O)Nc2cccc(NC(=O)c3ccc(OC)cc3OC)n2)c(OC)c1,13.4% (active)
14,Cc1ccc2[nH]cc(CCCN3C(=O)c4ccccc4C3=O)c2c1,-1.1%
15,CCN(CC)CCNS(=O)(=O)c1ccc(/C=C/C(=O)O)cc1,6.16%
16,CCOc1ccc(C(=O)Nc2ccc(S(=O)(=O)Nc3cc(C)on3)cc2)cc1,5.44%
17,CCn1nnc(NC(=O)c2cc(Cl)c(OC)c(Cl)c2)n1,-6.18%
18,Cc1ccc(CN2C(=O)N/C(=C/c3cc(C)n(-c4ccccn4)c3C)C2=O)cc1,1.53%
19,COc1cccc(-n2c(SCC(=O)NC3CCCCC3)nc3n[nH]c(C)c3c2=N)c1,0.63%
20,CCC(C)(C)NC(=O)CN(C(=O)CCC(=O)Nc1cc(C)ccn1)c1ccc2c(c1)OCCO2,2.5%
21,CCn1c(SCC(=O)Nc2ccc3c(c2)OCCO3)nnc1-c1ccncc1,3.29%
22,O=C(NC1(C(F)(F)F)N=C2SCCN2C1=O)c1ccco1 (configuration not stated),3.99%
23,N#Cc1ccc(/C=C2\CCn3c2nc2cc(C(=O)O)ccc2c3=O)cc1,-2.04%

row,Structure (SMILES),activation
1,CCCOc1ccc(/C=N/NC(=O)C2CC2)c(OCCC)c1,4.85%
2,Cc1c(-c2ccccc2)n[nH]c1C(=O)N=Nc1c(O)[nH]c2ccccc12,12.7% (active)
3,COc1cccc(OCC(=O)Nc2ccccc2C(N)=O)c1,18.3% (active)
4,Cc1cnc(C(=O)N2CCCC(N3CCN(c4ccccc4F)CC3)C2)cn1 (configuration not stated),5.27%
5,CCOC(=O)COn1c(=O)c(-c2ccc(OCC)cc2)[n+]([O-])c2ccccc21,-0.87%
6,O=C(CSc1nncs1)NC1CCCc2ccccc21 (configuration not stated),-2.59%
7,COc1cccc2cc(-c3cc(=O)oc4cc(C)c(O)cc34)oc12,1.11%
8,CCNC(=S)N1CCC(c2nc3cc(C)c(C)cc3[nH]2)CC1,0.03%
9,COc1cc(OC)cc(C(=O)Nc2ccc(-c3nc4ccccc4o3)c(O)c2)c1,13.9% (active)
10,COc1ccc(-n2nc3c(N4CCC(C(=O)NCc5ccccc5)CC4)nnc(C)c3c2C)cc1,-1.31%
11,O=C(c1ccco1)N1CCN(Cc2cccc(C(F)(F)F)c2)CC1,4.8%
12,CCOc1ncccc1C(=O)Nc1ccc2c(c1)OCCO2,0.83%
13,COc1ccc(/C=N/NC(=O)c2ccncc2)cc1CN1CCCc2ccccc21,1.74%
14,COC(=O)c1cc(C)sc1NC(=O)CC1Nc2ccccc2NC1=O (configuration not stated),2.14%
15,O=C(Nc1ccccc1Cl)O/N=C(/c1ccccc1)c1ccccn1,12.7% (active)
16,C/C(=N\NC(=O)CNc1cccc2ccccc12)c1ccc(Br)s1,46.5% (active)
17,COc1ccc2[nH]cc(CCN3C(=O)c4ccc(C(=O)O)cc4C3=O)c2c1,27% (active)
18,COc1ccccc1N(C)S(=O)(=O)c1ccc(C(=O)NC2CCCCCC2)cc1,2.54%
19,O=C(Nc1ccc2c(c1)OCO2)C1CC1(Cl)Cl (configuration not stated),12.7%
20,COc1ccccc1C(=O)NCCC(=O)NC(C)CCc1ccccc1 (configuration not stated),5.98%
21,COc1cccc(-n2c(SCC(=O)c3c[nH]c4ccccc34)nc3ccccc3c2=O)c1,-2.91%
22,NC(=O)N1CCCC1C(=O)Nc1ccc(Cl)c(Cl)c1 (configuration not stated),1.66%
23,CC(C=Cc1ccccc1)=NNS(=O)(=O)c1ccc([N+](=O)[O-])cc1,2.51%

row,Structure (SMILES),activation
1,O=C(NC1CCCC1)c1cc(-c2ccccc2)on1,-5.2%
2,NC(=O)C1(N2CCCCC2)CCN(C2CC(=O)N(Cc3ccc(N4CCCC4=O)cc3)C2=O)CC1 (configuration not stated),1.47%
3,CCOc1cc(N2CCOCC2)c(OCC)cc1NC(=O)c1ccc(C)s1,0.66%
4,N#Cc1c(C(F)(F)F)cc(-c2ccc(Cl)cc2)nc1SCC(=O)O,-1.06%
5,O=C(COC(=O)c1cccnc1Cl)NC(=O)NC1CCCCC1,-1.43%
6,CC[C@]12c3[nH]c4cc(CCC(=O)N(C)C)ccc4c3CCN1C(=O)[C@@H](CC(=O)NCc1ccco1)C[C@@H]2C(=O)N1CCN(C(=O)c2ccco2)CC1,-2.65%
7,CCc1ccc(C(=O)NC(=S)Nc2ccccc2N2CCOCC2)cc1,-3.97%
8,CCOC(=O)C1=C(CC)Nc2ccccc2N=C1N,2.67%
9,COc1ccc(-c2ocnc2C(=O)Nc2ccc3c(c2)CCC3)cc1,16.5% (active)
10,CCOc1ccc(NC(=O)CSc2nncn2C)cc1,2.03%
11,Cc1ccn2c(c1)nc(=O)c1cc(S(=O)(=O)N3CCC(C)CC3)ccc12,0.6%
12,OCCC1CN(Cc2cccn2-c2nccs2)CCN1CCc1ccccc1 (configuration not stated),0.07%
13,Cc1ccc(C(=O)Nc2nc3ccc(Cl)cc3s2)o1,5.48%
14,COc1ccc(/C=C(\C#N)c2c[nH]c3ccccc23)cc1,19.6% (active)
15,O=C(NC1CC2CCCC(C1)N2C(=O)N1CCCCC1)C1CCCCC1 (configuration not stated),2.7%
16,CC(=O)c1c(C)[nH]c(C(=O)OCC(=O)NCCC(C)C)c1C,-1.47%
17,COc1cc2c(cc1NC(=O)COC(=O)/C=C/c1ccccc1)oc1ccccc12,1.5%
18,O=C(NCCCO)c1cc2c([nH]c3ccccc32)c(-c2ccc(F)cc2)n1,1.16%
19,O=C1[C@@H]2C(Cc3ccc(O)cc3)NC3(C(=O)Nc4ccc(F)cc43)[C@@H]2C(=O)N1c1ccc(F)cc1 (some centres not stated),1.44%
20,O=C(CC1Nc2ccccc2NC1=O)Nc1ccccc1 (configuration not stated),17% (active)
21,CCOC(=O)[C@H]1CCC[C@@H](NS(=O)(=O)c2ccc(NC(C)=O)cc2)C1,12.5% (active)
22,COc1ccc(C(=O)C2CCCN(C(=O)c3ccc(OC)o3)C2)c(C)c1 (configuration not stated),-0.4%
23,COc1c(Cl)cc(C(=O)Nc2ccc(Cl)cn2)cc1Cl,18.5% (active)
